Growth data for five molecules are collected here from PubChem BioAssay (NCI).

Several values for one entry are separate records, joined by “and”; a condition that tells them apart may be missing. Equal entries are not always repeated. This is part of a sample that, as a whole, favours compounds with a hit. Of some 83,000 tested, about 20% had one in any assay.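 Single-dose data. Exposure time 48 hours. Values below 10 considered active.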 Activity calls are given as the source filed them.

Test systems include HCT-15 colon; HT29 colon; SNB-19 CNS; U251 CNS; PC-3 prostate; SK-MEL-5 melanoma; UACC-62 melanoma; LOX IMVI melanoma; SK-MEL-28 melanoma; SK-MEL-2 melanoma; EKVX NSCLC; SN12C renal; UO-31 renal; TK-10 renal; ACHN renal; CAKI-1 renal; CCRF-CEM leukemia; MOLT-4 leukemia; SNB-75 CNS; A498 renal.
Common to all, as to assay: NCI-60 one-dose screen, 48 h (100 = growth as untreated, 0 = no growth, -100 = all killed)
What all share (details): 10 µM unless noted

As to `c1ccc(N(c2ccccc2)c2ccccc2)cc1`, the growth in the experiment on HCT-15 colon was 99.8% (inactive); in the experiment on HT29 colon it was 97% (inactive); in the experiment on SNB-19 CNS it was 102% (inactive); in the experiment on U251 CNS it was 102% (inactive); in the experiment on PC-3 prostate it was 101% (inactive); in the experiment with SK-MEL-5 melanoma it was 113% (inactive). The growth in the experiment with UACC-62 melanoma was 104% (inactive); in the experiment on LOX IMVI melanoma, 94.5% (inactive); in the experiment on SK-MEL-28 melanoma, 117% (inactive); in the experiment on SK-MEL-2 melanoma, 99.8% (inactive); in the experiment on EKVX NSCLC, 101% (inactive); with SN12C renal, 106% (inactive). Also, the growth was 86.8% (inactive) in the experiment on UO-31 renal; 98.9% (inactive) in the experiment on TK-10 renal; 103% (inactive) in the experiment with ACHN renal; 90.3% (inactive) in the experiment on CAKI-1 renal; 98% (inactive) in the experiment on CCRF-CEM leukemia; 95.4% (inactive) in the experiment on MOLT-4 leukemia.

In the case of `CCN(CC)CCOc1ccc2c(c1)C(=O)c1cc(OCCN(CC)CC)ccc1-2`, the growth with HCT-15 colon is 78.2% (inactive) and 39% (inactive); with SNB-75 CNS, 74.9% (inactive) and 67.1% (inactive); in the experiment with SNB-19 CNS it was 83.9% (inactive) and 75.7% (inactive); in the experiment on U251 CNS it was 53.6% (inactive) and 61.3% (inactive); in the experiment on PC-3 prostate, 70.6% (inactive) and 35.9% (inactive); in the experiment with SK-MEL-5 melanoma, 95% (inactive) and 95.5% (inactive). The growth in the experiment with UACC-62 melanoma was 105% (inactive) and 103% (inactive); with LOX IMVI melanoma, 52.3% (inactive) and 37.3% (inactive); in the experiment with SK-MEL-28 melanoma, 123% (inactive) and 108% (inactive); in the experiment on SK-MEL-2 melanoma it was 114% (inactive) and 95.4% (inactive); in the experiment on EKVX NSCLC, 90.5% (inactive) and 59% (inactive); with SN12C renal, 73.2% (inactive) and 61.6% (inactive). Moreover, the growth in the experiment on UO-31 renal is 59.6% (inactive) and 4.32% (active); in the experiment with TK-10 renal, 75.8% (inactive) and 78.1% (inactive); in the experiment with ACHN renal, 46.7% (inactive); in the experiment with CAKI-1 renal it was 85.7% (inactive); with A498 renal, 73.9% (inactive) and 90.8% (inactive); with CCRF-CEM leukemia, 55.1% (inactive). Besides, the growth with MOLT-4 leukemia is 50.5% (inactive) and -16.2% (active).

In the case of `Cc1ccc(NCSc2ccc(Cl)cc2)cc1`, the growth in the experiment on HCT-15 colon is 77.1% (inactive) and 90.7% (inactive); with HT29 colon, 79.4% (inactive) and 75.7% (inactive); in the experiment with SNB-19 CNS it was 89.3% (inactive) and 90% (inactive); with U251 CNS, 71.4% (inactive) and 79.1% (inactive); with PC-3 prostate it was 66.8% (inactive) and 62.3% (inactive); in the experiment on SK-MEL-5 melanoma, 86.5% (inactive) and 102% (inactive). Also, the growth in the experiment with UACC-62 melanoma was 82.3% (inactive) and 85% (inactive); in the experiment with LOX IMVI melanoma it was 88.6% (inactive) and 95.2% (inactive); in the experiment with SK-MEL-28 melanoma, 86.9% (inactive) and 94.3% (inactive); in the experiment on SK-MEL-2 melanoma, 108% (inactive) and 93.6% (inactive); in the experiment on EKVX NSCLC, 92.7% (inactive) and 77.3% (inactive); in the experiment on SN12C renal, 46.2% (inactive) and 42.7% (inactive). Also, the growth with UO-31 renal was 27% (inactive) and 14.7% (inactive); in the experiment with TK-10 renal it was 90.8% (inactive) and 78.2% (inactive); in the experiment with ACHN renal, 88.4% (inactive) and 99.6% (inactive); in the experiment on CAKI-1 renal, 59.5% (inactive); in the experiment with A498 renal, 62.5% (inactive) and 66.3% (inactive); with CCRF-CEM leukemia, 17.8% (inactive). The growth in the experiment with MOLT-4 leukemia is 25.1% (inactive) and 47.8% (inactive).

Take `CCOC(=O)c1c(C)oc(C)c(C(=O)OCC)c1=O`: the growth in the experiment with HCT-15 colon was 106% (inactive) and 102% (inactive); in the experiment with HT29 colon, 105% (inactive) and 106% (inactive); in the experiment with SNB-19 CNS, 102% (inactive) and 90.2% (inactive); with U251 CNS it was 111% (inactive) and 101% (inactive); in the experiment with PC-3 prostate it was 94.1% (inactive) and 88.6% (inactive); with SK-MEL-5 melanoma, 111% (inactive) and 104% (inactive). Further, the growth with UACC-62 melanoma is 111% (inactive) and 96.6% (inactive); with LOX IMVI melanoma, 103% (inactive) and 97.3% (inactive); in the experiment on SK-MEL-28 melanoma, 109% (inactive) and 112% (inactive); in the experiment with SK-MEL-2 melanoma it was 111% (inactive) and 112% (inactive); in the experiment with EKVX NSCLC, 128% (inactive) and 104% (inactive); in the experiment with SN12C renal it was 113% (inactive) and 97.9% (inactive). Besides, the growth in the experiment on UO-31 renal is 96.6% (inactive) and 86.9% (inactive); with TK-10 renal it was 98.1% (inactive) and 106% (inactive); with ACHN renal, 102% (inactive) and 105% (inactive); in the experiment with CAKI-1 renal, 103% (inactive) and 95.4% (inactive); in the experiment on A498 renal, 113% (inactive) and 117% (inactive); in the experiment on CCRF-CEM leukemia, 96% (inactive) and 108% (inactive). The growth in the experiment with MOLT-4 leukemia is 150% (inactive) and 80.2% (inactive).

Turning to `O=Nc1ccc(O)cc1`, the growth was 89.3% (inactive) and 92.3% (inactive) with HCT-15 colon; 97.4% (inactive) and 97.5% (inactive) with HT29 colon; 106% (inactive) and 99.3% (inactive) with SNB-19 CNS; 101% (inactive) and 94.2% (inactive) in the experiment with U251 CNS; 85.1% (inactive) and 90% (inactive) in the experiment with PC-3 prostate; 98% (inactive) and 109% (inactive) in the experiment on SK-MEL-5 melanoma. The growth in the experiment on UACC-62 melanoma was 90.2% (inactive) and 93.4% (inactive); with LOX IMVI melanoma, 90.8% (inactive) and 82.3% (inactive); in the experiment on SK-MEL-28 melanoma it was 113% (inactive); with SK-MEL-2 melanoma it was 96.7% (inactive) and 109% (inactive); in the experiment with EKVX NSCLC, 91.6% (inactive) and 105% (inactive); in the experiment on SN12C renal, 96.1% (inactive) and 97.3% (inactive). Moreover, the growth with UO-31 renal was 90.7% (inactive) and 62.9% (inactive); in the experiment with TK-10 renal, 107% (inactive) and 105% (inactive); in the experiment with ACHN renal, 81.3% (inactive) and 75% (inactive); in the experiment on CAKI-1 renal it was 97.9% (inactive); in the experiment with A498 renal, 122% (inactive) and 130% (inactive); in the experiment with CCRF-CEM leukemia, 75.4% (inactive) and 56.1% (inactive). The growth with MOLT-4 leukemia is 82.5% (inactive) and 89.2% (inactive).
